TWEAK Fn14 block = inhibitors of TWEAK-Fn14 interaction signaling; TWEAK-stimulated Fn14 reporter cells, luciferase luminescence, 8 h; inhibition, % at 10 µM; 2% of 360,000 active; AID 1159606; in the data active = inhibition above about 50%
Peg3 prom inh = inhibitors of Peg3 promoter; HeLa PEG-Prom luciferase reporter, luminescence, overnight; inhibition, % at 20 µM; 1.7% of 360,000 active; AID 588405;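 active = inhibition of at least 50% at 20 µM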
KKLEB cytotox = reduces viability of KKLEB cystic fibrosis airway cells. KKLEB CF airway cells viability, ATPlite luminescence, overnight; active compounds read low; cells stimulated with P. aeruginosa culture filtrate. activity change (cytotoxicity), % at 5 µM. 0.36% of 360,000 active. AID 602141;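 active = corrected activity change at or below -50% at 5 µM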
CF NFkB inh = blocks PAF-induced NF-kB reporter in cystic fibrosis cells; KKLEB NF-kB-GFP reporter, GFP fluorescence overnight; inhibition, % at 5 µM; 0.86% of 360,000 active;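 active = at least 50% inhibition at 5 µM, scaled per plate between neutral and stimulator controls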;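 also: PAF is a Pseudomonas aeruginosa culture filtrate used as stimulus; plate controls were PAF-stimulated DMSO wells for no effect and unstimulated DMSO wells for full effect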
TROY signal inh = inhibitors of TROY-dependent NF-kB signaling | Q293 LMP1-TROYcd NF-kB luciferase reporter, 4 h | inhibition, % at 10 µM | 0.98% of 360,000 active | AID 1347056;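 active = compounds whose plate-normalised and pattern-corrected inhibition of the luciferase reporter signal at the single screening dose is 50% or more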
HIF-2a inh = HIF-2a inhibition; inhibition, % at 18.8 µM; 786-0 RCC cells HIF-2a reporter, luciferase luminescence, overnight; 0.72% of 360,000 active; AID 624352;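 active = inhibition of the luminescence signal of 40% or more relative to plate controls, in a single-dose primary screen at 18.75 µM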
* marks the source's active call; other numbers are inactive results; . = no result shown. Compounds with a hit are over-represented: about 3.9% of the library has one in this group of screens.

SMILES | TWEAK Fn14 block | Peg3 prom inh | KKLEB cytotox | CF NFkB inh | TROY signal inh | HIF-2a inh
Cc1ccc(C(=O)c2coc3c2C(=O)C(=O)c2ccccc2-3)cc1 | -33 | -38 | 13 | 7 | -3 | -131
COc1ccccc1N(/N=C1\Sc2ccccc2C1=O)C(C)=O | 79* | -221 | 3 | -11 | 78* | -107
O=C(Nc1ccccc1Cl)c1ccccc1Cc1ccccc1 | -12 | -17 | -3 | 13 | -5 | -9
CNC(=O)c1cc(S(=O)(=O)Nc2ccc3c(c2)OCCO3)ccc1C | 9 | 9 | -6 | -7 | 3 | 17
CC(C)c1c(C(=O)N/N=C/c2cccc(OCc3ccccc3)c2)nnn1-c1nonc1N | 43 | -10 | -7 | -8 | 58* | -117
CCCCC(=O)NC(c1ccc(N(C)C)cc1)c1ccc2cccnc2c1O (configuration not stated) | 9 | 44 | 0 | 3 | 6 | 5
COc1ccc(Cl)cc1NC(=O)c1cnccn1 | 2 | 18 | -2 | -7 | 1 | 11
S=c1nc[nH]c2c1cnn2Cc1ccccc1 | 5 | -3 | -13 | 8 | 21 | 4
Nc1nc2ccc(Oc3ccccc3)cc2s1 | -23 | -233 | -9 | 19 | -63 | -206
Cc1ccc(CC(=O)Nc2nc3ccccc3[nH]2)cc1C | 4 | -12 | 3 | 5 | 17 | -20
Clc1ccc(-c2csc(=Nc3cccnc3)n2CCCn2ccnc2)cc1Cl | 66* | 3 | -6 | 50 | 46 | 34
Cc1nc(C)c(-c2ccn(S(=O)(=O)c3ccc(Cl)cc3)n2)o1 | -6 | 7 | -13 | -3 | -19 | 15
O=[N+]([O-])c1ccc(-c2cnc3ccccc3n2)cc1 | -11 | -207 | -1 | -16 | -55 | -225
Cc1ccc(N2CC(C(=O)Nc3ccc4c(c3)OCCO4)CC2=O)cc1C (configuration not stated) | 54* | 39 | -3 | 7 | 46 | 17
O=C(Nc1ccc(S(=O)(=O)Nc2ncccn2)cc1)c1cccc(S(=O)(=O)N2CCOCC2)c1 | -5 | 17 | -7 | 8 | 4 | 14
O=C(CSc1nc2ccccc2c(=O)n1-c1ccc(SC(F)F)cc1)Nc1ccc(N2CCOCC2)cc1 | 5 | 6 | -66* | 66* | 17 | 4
O=C(Nc1ccn(Cc2ccccc2F)n1)c1ccc(COc2ccc(Br)cc2)cc1 | 51* | -5 | -64* | 48 | 13 | -7
O=C(CSc1nnc(-c2ccc(Cl)cc2)n1Cc1ccco1)Nc1ccc2c(c1)OCCO2 | 10 | 4 | -2 | 15 | 52* | 6
O=C(NCC1CCN(C(=O)c2ccc([N+](=O)[O-])cc2)CC1)C(=O)Nc1ccccc1 | -16 | -2 | -8 | 3 | -30 | -12
COc1cc(/C=C/C(=O)NC(C)(C)C)ccc1OCc1ccccc1 | 13 | 10 | 4 | -4 | -7 | 6
Cc1nc(Nc2nc(CSc3nc4ccccc4[nH]3)cc(=O)[nH]2)nc2ccccc12 | 92* | 102* | 14 | 31 | 46 | -23
CC1=C(C(N)=O)C(c2cccc(OCc3ccccc3)c2)n2nnnc2N1 (configuration not stated) | 8 | 3 | -5 | -2 | 1 | 17
CN(C)c1ccc(-c2nnc(-c3cccs3)o2)cc1 | 63* | -148 | -20 | 2 | 18 | -163
c1ccc(-c2ncc3ccccn23)cc1 | 23 | -31 | 7 | -4 | -23 | -116
COc1ccc(NC(=O)C/C(C)=N/NC(=O)c2ccncc2)c([N+](=O)[O-])c1 | -26 | 9 | 8 | 4 | 16 | 4
SMILES | TWEAK Fn14 block | Peg3 prom inh | KKLEB cytotox | CF NFkB inh | TROY signal inh | HIF-2a inh
COc1ccc(/C=C/C(=O)c2ccc(C(=O)/C=C/c3ccc(OC)c(OC)c3)cc2)cc1OC | 12 | 44 | -14 | -45 | -5 | 33
CCn1cc(/C=N\NC(=O)Cc2ccc(Cl)cc2)cn1 | 16 | -1 | -8 | 12 | -7 | -11
Cc1sc(NC(=O)c2ccco2)nc1-c1ccc2c(c1)CC(C)N2C(=O)C1CC1 (configuration not stated) | 46 | 55* | 7 | 6 | 25 | -187
Cn1c(COc2ccccc2O)[n+](C)c2ccccc21 | 11 | -3 | -10 | -7 | -4 | 7
NC(c1csc(NC(=O)Nc2cccc(Cl)c2)n1)C1CCCCC1 (configuration not stated) | -4 | 92* | -12 | 32 | 1 | 5
Cc1ccc(C)c(/C=N/n2cc(-c3ccccc3)[nH]c2=S)c1 | 14 | -19 | 3 | -6 | 53* | -31
COc1cccc(NC(=O)C2(C)CCN2Cc2cccc(OC)c2F)c1 (configuration not stated) | -43 | 7 | 7 | 8 | 1 | 6
C(=N\Nc1nc(-c2ccccc2)cs1)/c1ccncc1 | -8 | -239 | 17 | -24 | -14 | -236
COc1ccc(-c2nnc3sc(CN4C(=O)c5ccccc5C4=O)nn23)cc1 | 93* | 2 | 10 | -10 | 14 | 3
O=C(NC1CCCCCC1)c1cc2ccccc2oc1=O | 54* | -281 | -6 | 2 | 5 | -188
O=C(C[C@@H]1C/C=C/CC[C@@H](Cc2ccc(F)cc2)C(=O)OC[C@H](Cc2ccccc2)NC1=O)N[C@H](CO)Cc1ccccc1 | 13 | 55* | -17 | 12 | 1 | 3
COc1cc(/C=N/NC(=O)c2cc(-c3cccc(OC(C)C)c3)nc3ccccc23)ccc1O | 15 | -89 | -16 | -17 | 2 | -92
CCOC(=O)c1c(NC(=O)c2ccco2)n(C2CCCCC2)c2nc3ccccc3nc12 | 88* | 27 | -14 | 23 | 71* | 13
O=C1c2ccccc2CN1c1ccccc1 | -25 | -246 | 3 | -10 | -54 | -267
COC(=O)c1ccccc1NC(=O)c1ccc(COc2ccc(C)c(C)c2)o1 | 81* | -40 | -7 | 2 | . | -37
CCCCCNC(=O)C(C1CC1)n1c(=O)c(-c2ccccc2)nc2ccccc21 (configuration not stated) | . | . | . | . | . | 15
CC1(C)Cc2c(cnn2-c2ccc(F)cc2)C(NC(=O)c2cnccn2)C1 (configuration not stated) | 18 | 12 | 1 | 19 | 10 | 6
CC(=O)Nc1ccc(OCCOc2ccc([N+](=O)[O-])cc2)cc1 | 5 | 3 | 17 | -8 | -16 | -21
Cc1[nH]c(=O)c(C#N)cc1-c1csc(-c2ccccc2)n1 | -12 | 60* | 4 | -28 | -4 | 18
COc1ccc(-c2ccc3c(c2)S(=O)(=O)c2cccc(C(=O)NCCOc4ccccc4Cl)c2C3=O)cc1OC | 7 | 87* | -22 | 0 | 54* | -15
O=C1S/C(=C\c2ccc(N3CCOCC3)o2)C(=O)N1Cc1ccc(F)cc1 | 52* | 5 | -23 | -6 | 14 | -21
CCCCCCCCCCCC1N=C(N)NC(CCCO)=C1C(=O)OC (configuration not stated) | 39 | 96* | -4 | 7 | 26 | 38

High-throughput results (PubChem BioAssay)
